Measured values reported in PubChem BioAssay.
The source made the active and inactive calls. Unless noted, the rule behind the calls is not given here.

Columns and labels:
[1] = system: Wnt5a (protein binding on small-molecule microarray); assay: small molecules binding Wnt5a protein – biophysical, small-molecule microarray, 635/667 nm fluorescence, primary screen (AID 1142); conditions: 635 nm fluorescence, higher = more signal;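 note: fluorescence read at 667 nm with signal to noise per printed feature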
[2] = ATP-based viability of Huh7 replicon cells – cell-based, CellTiter-Glo luminescence, basal, 48 h, cytotoxicity control for HCV replication inhibitor project, primary screen (AID 1143); conditions: higher = more signal, called active from +8 up or from −8 down;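 note: Huh7 hepatoma cells carrying a hepatitis C replication reporter with no stimulus; test concentration not given here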
[3] = Pseudomonas biofilm growth suppression – PAO1 strain, BacTiter-Glo luminescence, LB-PBS, primary screen (AID 1144); conditions: P. aeruginosa PAO1 biofilm, 12 h, higher = more signal
[4] = basal CRE-LacZ reporter activity in PC12 – cell-based, unstimulated, primary screen (AID 1145); conditions: no forskolin, luminescence, 4.5 h, higher = more signal, called active from +8 up or from −8 down
[5] = forskolin-driven CRE-LacZ activity in PC12 – cell-based, CRE-LacZ reporter, forskolin-stimulated, primary screen (AID 1146); conditions: luminescence, 4.5 h, higher = more signal, called active from +8 up or from −8 down;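 note: PC12 cells with 6xCRE LacZ reporter stimulated by forskolin 10 µM; beta-galactosidase reporter signal reflecting CREB driven transcription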
[6] = target: Streptavidin (Streptomyces avidinii) (UniProt P22629); assay: compounds binding control protein streptavidin – biophysical, small-molecule microarray, 635/667 nm fluorescence, artefact control for SMM compound annotation, primary screen (AID 1147); conditions: higher = more signal;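 note: signal reflects streptavidin binding to arrayed compounds as a control protein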
[7] = probe aInhba binding on compound microarray – biochemical, small-molecule microarray, 635/667 nm fluorescence, primary screen (AID 1148); conditions: higher = more signal;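 note: score merges 667nm spot fluorescence with signal-to-noise for antibody binding to printed compounds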
Torsin-1A (Homo sapiens) [8] = target: Torsin-1A (Homo sapiens) (UniProt O14656); assay: TOR1A wild-type binding on microarray – cell lysate, small-molecule microarray, lysate, 635/667 nm, primary screen (AID 1149); conditions: COS7 hTOR1A-WT lysate, 635 nm fluorescence, higher = more signal
Torsin-1A (Homo sapiens) [9] = target: Torsin-1A (Homo sapiens) (UniProt O14656); assay: torsin A mutant lysate binding on microarrays – cell lysate, small-molecule microarray, COS7 lysate, 635/667 nm fluorescence, primary screen (AID 1150); conditions: COS7 hTOR1A mutant lysate, 635 nm fluorescence, higher = more signal;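 note: score pools 667 nm emission and signal to noise measuring lysate protein binding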
[10] = system: Sonic hedgehog protein (Shh); assay: Sonic hedgehog microarray binding compounds – biochemical, small-molecule microarray, 635/667 nm fluorescence, primary screen (AID 1151); conditions: 635 nm fluorescence, higher = more signal;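 note: Shh protein binding to compounds spotted on small-molecule microarray slides; score combines spot fluorescence intensity with signal-to-noise across triplicate slides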

Sequence of Streptavidin (Streptomyces avidinii) (P22629 whole entry, looked up): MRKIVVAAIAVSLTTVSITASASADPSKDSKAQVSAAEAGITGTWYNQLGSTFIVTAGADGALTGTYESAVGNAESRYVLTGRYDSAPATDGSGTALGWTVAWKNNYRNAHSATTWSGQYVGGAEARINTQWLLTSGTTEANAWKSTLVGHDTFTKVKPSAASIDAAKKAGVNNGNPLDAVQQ
Sequence of Torsin-1A (Homo sapiens) (O14656 whole entry, looked up): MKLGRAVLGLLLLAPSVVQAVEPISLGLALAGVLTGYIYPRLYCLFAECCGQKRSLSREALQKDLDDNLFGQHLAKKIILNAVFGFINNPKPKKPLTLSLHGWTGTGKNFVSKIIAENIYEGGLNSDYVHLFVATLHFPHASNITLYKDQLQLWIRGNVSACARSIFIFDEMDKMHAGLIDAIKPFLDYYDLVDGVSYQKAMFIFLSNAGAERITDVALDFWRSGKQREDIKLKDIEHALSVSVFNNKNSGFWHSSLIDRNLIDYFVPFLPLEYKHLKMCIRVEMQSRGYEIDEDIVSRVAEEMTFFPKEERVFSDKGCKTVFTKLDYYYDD

COc1ccccc1CN1C(=O)c2ccccc2[C@](Cc2ccccc2I)(C(=O)O)[C@@H]1c1ccc(CO)cc1
composite z-score [1]: 0.638
z-score [2]: -1.03 (inactive)
z-score [3]: 0.776 (inactive)
z-score [4]: 0.145 (inactive)
z-score [5]: -0.677 (inactive)
composite z-score [6]: 1.09
composite z-score [7]: 0.0753
composite z-score (Torsin-1A (Homo sapiens) [8]): 0.399
composite z-score (Torsin-1A (Homo sapiens) [9]): 1.54
composite z-score [10]: 1.61

CC(=O)NCCCC[C@@H]1NC(=O)[C@@H]2C[C@H](C(=O)NCCCCCN)[C@H](c3ccc(O)cc3)N2C1=O
composite z-score [1]: 0.66
z-score [2]: -0.224 (inactive)
z-score [3]: 0.268 (inactive)
z-score [4]: 0.285 (inactive)
z-score [5]: -0.389 (inactive)
composite z-score [6]: 0.977
composite z-score [7]: 0.221
composite z-score (Torsin-1A (Homo sapiens) [8]): 1.14
composite z-score (Torsin-1A (Homo sapiens) [9]): 1.54
composite z-score [10]: 1.52

O=C(c1ccccc1)N1C(=O)[C@]2(Cc3ccccc31)N=C(c1ccc(OCCCO)cc1)O[C@@H]2c1ccccc1
composite z-score [1]: 1.09
z-score [2]: -5.16 (inactive)
z-score [3]: -0.378 (inactive)
z-score [4]: 2.67 (inactive)
z-score [5]: 2.1 (inactive)
composite z-score [6]: 0.431
composite z-score [7]: -0.0361
composite z-score (Torsin-1A (Homo sapiens) [8]): 0.357
composite z-score (Torsin-1A (Homo sapiens) [9]): 0.562
composite z-score [10]: 2.09

O=C1C2C=CC(C(O)c3cccc(O)c3)N(Nc3ccc([N+](=O)[O-])cc3)C2C(=O)N1c1ccccc1 (stereo not given)
composite z-score [1]: 0.22
z-score [2]: -0.933 (inactive)
z-score [3]: -0.271 (inactive)
z-score [4]: -0.257 (inactive)
z-score [5]: -0.489 (inactive)
composite z-score [6]: 0.514
composite z-score [7]: 0.0649
composite z-score (Torsin-1A (Homo sapiens) [8]): 0.331
composite z-score (Torsin-1A (Homo sapiens) [9]): 0.132
composite z-score [10]: -0.164

C#CCN([C@@H](Cc1ccccc1)C(=O)OC)[C@@H](/C=C/C1CC1)[C@H](O)Cc1ccccc1
composite z-score [1]: -0.476
z-score [2]: -3.22 (inactive)
z-score [3]: 0.398 (inactive)
z-score [4]: 1.67 (inactive)
z-score [5]: -0.0949 (inactive)
composite z-score [6]: -0.676
composite z-score [7]: -0.157
composite z-score (Torsin-1A (Homo sapiens) [8]): 0.239
composite z-score (Torsin-1A (Homo sapiens) [9]): -0.211
composite z-score [10]: 0.314

COc1ccc(CCNC(=O)[C@@]2(Cc3ccccc3I)c3ccccc3C(=O)N(C3CCCCC3)[C@H]2c2ccc(CO)cc2)cc1
composite z-score [1]: -0.372
z-score [2]: -6.39 (inactive)
z-score [3]: -1.43 (inactive)
z-score [4]: -0.0243 (inactive)
z-score [5]: -1.06 (inactive)
composite z-score [6]: 0.623
composite z-score [7]: 0.0198
composite z-score (Torsin-1A (Homo sapiens) [8]): -0.57
composite z-score (Torsin-1A (Homo sapiens) [9]): -0.0979
composite z-score [10]: -0.193

COc1ccc([Si](C)(C)[C@@H]2[C@@H](CCO)O[C@]3(C(=O)N(Cc4ccccc4)c4ccc(N5C(=O)c6cccc7cccc5c67)cc43)[C@H]2C)cc1
composite z-score [1]: -0.328
z-score [2]: -4 (inactive)
z-score [3]: -0.441 (inactive)
z-score [4]: 2.39 (inactive)
z-score [5]: 0.302 (inactive)
composite z-score [6]: 0.305
composite z-score [7]: -0.179
composite z-score (Torsin-1A (Homo sapiens) [8]): -1.07
composite z-score (Torsin-1A (Homo sapiens) [9]): -0.909
composite z-score [10]: -0.204

COCC(=C=CC[C@H](O)c1ccc(CO)o1)CCO
composite z-score [1]: 0.181
z-score [2]: -0.25 (inactive)
z-score [3]: 0.308 (inactive)
z-score [4]: 1.51 (inactive)
z-score [5]: -0.255 (inactive)
composite z-score [6]: 0.141
composite z-score [7]: -0.003
composite z-score (Torsin-1A (Homo sapiens) [8]): 0.494
composite z-score (Torsin-1A (Homo sapiens) [9]): 0.246
composite z-score [10]: 1.99

COCCCNC(=O)[C@@]1(Sc2ccc(C)cc2)CC(=O)N(C2Cc3ccccc3C2)[C@@H]1c1ccc(CO)cc1
composite z-score [1]: -0.228
z-score [2]: -4.69 (inactive)
z-score [3]: -1.03 (inactive)
z-score [4]: 0.685 (inactive)
z-score [5]: 1.95 (inactive)
composite z-score [6]: -1.17
composite z-score [7]: -0.327
composite z-score (Torsin-1A (Homo sapiens) [8]): -1.86
composite z-score (Torsin-1A (Homo sapiens) [9]): -1.35
composite z-score [10]: -1.45

CO[C@H]1O[C@H](CO)[C@@H](OC(=O)Nc2ccccc2)[C@H](OC(=O)c2cc3ccccc3[nH]2)[C@H]1OC(=O)c1cc2ccccc2[nH]1
composite z-score [1]: 0.411
z-score [2]: -4.49 (inactive)
z-score [3]: -0.735 (inactive)
z-score [4]: -0.211 (inactive)
z-score [5]: -0.331 (inactive)
composite z-score [6]: -0.265
composite z-score [7]: 0.0636
composite z-score (Torsin-1A (Homo sapiens) [8]): 0.289
composite z-score (Torsin-1A (Homo sapiens) [9]): 0.311
composite z-score [10]: 1.3

O=C1OCCC=C[C@H]2OC34C=CCN(Cn5nnc6ccccc65)C(=O)[C@H]3N(CCCO)C(=O)[C@@H]4C12 (stereo not given in full)
composite z-score [1]: -0.197
z-score [2]: -2.61 (inactive)
z-score [3]: -0.413 (inactive)
z-score [4]: -0.903 (inactive)
z-score [5]: -0.242 (inactive)
composite z-score [6]: -1.01
composite z-score [7]: -0.161
composite z-score (Torsin-1A (Homo sapiens) [8]): -0.444
composite z-score (Torsin-1A (Homo sapiens) [9]): -2.04
composite z-score [10]: -0.128

COCCOC(=O)N1C(=O)[C@@]2(c3ccccc31)[C@H](c1ccc(O)cc1)N1[C@H](c3ccccc3)[C@H](c3ccccc3)OC(=O)[C@H]1[C@@H]2C(=O)N1CCN(c2ncccn2)CC1
composite z-score [1]: 0.019
z-score [2]: -3.19 (inactive)
z-score [3]: 0.109 (inactive)
z-score [4]: -0.598 (inactive)
z-score [5]: 1.09 (inactive)
composite z-score [6]: -0.0184
composite z-score [7]: 0.361
composite z-score (Torsin-1A (Homo sapiens) [8]): 0.432
composite z-score (Torsin-1A (Homo sapiens) [9]): 0.997
composite z-score [10]: 1.4

C=CCC(OC(C)=O)[C@@H]1[C@@H](N(Cc2ccc(-c3cccc(C(F)(F)F)c3)o2)C(=O)Cc2ccc(OC)cc2)c2cc(OCCCO)ccc2N1C(=O)c1ccc(-c2ccccc2)cc1 (stereo not given in full)
composite z-score [1]: 0.0179
z-score [2]: -1.28 (inactive)
z-score [3]: 0.198 (inactive)
z-score [4]: 1.15 (inactive)
z-score [5]: 0.393 (inactive)
composite z-score [6]: 1.31
composite z-score [7]: 0.153
composite z-score (Torsin-1A (Homo sapiens) [8]): -0.368
composite z-score (Torsin-1A (Homo sapiens) [9]): -0.38
composite z-score [10]: 0.439

CC(CO)N1C(=O)[C@@H]2[C@H]3C(=O)OCC=C[C@H]3OC23C=CCN(Cn2nnc4ccccc42)C(=O)[C@@H]13 (stereo not given in full)
composite z-score [1]: -0.33
z-score [2]: -0.407 (inactive)
z-score [3]: 1.48 (inactive)
z-score [4]: 0.0524 (inactive)
z-score [5]: -0.391 (inactive)
composite z-score [6]: -0.78
composite z-score [7]: -0.213
composite z-score (Torsin-1A (Homo sapiens) [8]): -0.49
composite z-score (Torsin-1A (Homo sapiens) [9]): -1.26
composite z-score [10]: 0.464

COc1ccc([Si](C)(C)[C@@H]2[C@@H](CCO)O[C@]3(C(=O)N(Cc4cccc(NC(=O)[C@H](C)O)c4)c4ccccc43)[C@H]2C)cc1
composite z-score [1]: 0.736
z-score [2]: -8.02 (active)
z-score [3]: -1.07 (inactive)
z-score [4]: 10.2 (active)
z-score [5]: -1.88 (inactive)
composite z-score [6]: 0.887
composite z-score [7]: -0.128
composite z-score (Torsin-1A (Homo sapiens) [8]): 0.23
composite z-score (Torsin-1A (Homo sapiens) [9]): 0.97
composite z-score [10]: 0.533

CC[C@@H]1C=C(C(=O)O)[C@H](c2ccccc2)N1S(=O)(=O)c1ccc(C)cc1
composite z-score [1]: 0.0651
z-score [2]: -0.272 (inactive)
z-score [3]: 0.853 (inactive)
z-score [4]: -0.676 (inactive)
z-score [5]: -0.0818 (inactive)
composite z-score [6]: 0.0128
composite z-score [7]: -0.197
composite z-score (Torsin-1A (Homo sapiens) [8]): 0.474
composite z-score (Torsin-1A (Homo sapiens) [9]): 0.518
composite z-score [10]: -0.313

O=C1OCCC=C[C@H]2OC34C=CCN(c5ccc6ccccc6c5)C(=O)[C@H]3N(CCCO)C(=O)[C@@H]4C12 (stereo not given in full)
composite z-score [1]: -1.2
z-score [2]: -2.26 (inactive)
z-score [3]: -0.633 (inactive)
z-score [4]: -0.0778 (inactive)
z-score [5]: -0.301 (inactive)
composite z-score [6]: -1.16
composite z-score [7]: -0.239
composite z-score (Torsin-1A (Homo sapiens) [8]): -1.44
composite z-score (Torsin-1A (Homo sapiens) [9]): -1.79
composite z-score [10]: -1.93
